Screening results as filed in PubChem BioAssay.
DRD3 antagonist: blocks the human D3 dopamine receptor | P35462 | D3R cells, DiscoveRx beta-arrestin luminescence, antagonist mode; stronger effect = lower value | max response, negative = inhibition, % | hit rate 2.5% among 360,000; in the data active means max response below about -50%; inconclusive means no clear call, values can overlap the other calls; further: on the % scale 0 is the no-effect control and ±100 the full control effect
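Cells plated overnight at 1500 cells/well, then exposed to library compounds with dopamine controls for 90 minutes at 37 degrees C. DiscoveRx reagent added for 30–60 minutes at room temperature; luminescence read, quantitative HTS format.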
DRD3 agonist: activates the human D3 dopamine receptor | D3R DiscoveRx beta-arrestin cells, luminescence, 90 min | max activation, % | hit rate 0.58% among 410,000; in the data active means max activation above about 30%; further: 0% is about no effect
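Agonist mode: compounds and dopamine controls were applied to plated cells for 90 min at 37 degrees C after an overnight attachment at 1500 cells/well. Luminescent read-out followed 30 - 60 minutes at room temperature with DiscoveRx detection reagent.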
D1 PAM: enhances dopamine response at the human D1 receptor | P21728 | HEK293 TREx D1 cells, calcium flux, dopamine EC20 potentiation | potentiation, % at 10 µM | hit rate 0.036% among 360,000; in the data active means potentiation above about 30%; further: 0% is about no effect
Target sequence (P21728 whole entry, looked up): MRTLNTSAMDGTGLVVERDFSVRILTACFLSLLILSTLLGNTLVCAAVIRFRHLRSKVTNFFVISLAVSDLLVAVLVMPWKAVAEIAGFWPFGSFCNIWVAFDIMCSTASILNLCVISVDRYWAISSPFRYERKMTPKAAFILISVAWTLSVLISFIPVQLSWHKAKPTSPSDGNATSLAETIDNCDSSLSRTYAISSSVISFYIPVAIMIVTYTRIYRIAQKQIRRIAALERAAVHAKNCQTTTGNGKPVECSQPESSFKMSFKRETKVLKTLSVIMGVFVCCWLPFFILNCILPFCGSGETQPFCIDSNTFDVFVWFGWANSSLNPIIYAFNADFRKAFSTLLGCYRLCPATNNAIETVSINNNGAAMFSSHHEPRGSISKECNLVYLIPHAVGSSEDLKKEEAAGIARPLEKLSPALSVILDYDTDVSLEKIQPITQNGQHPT
D1 antag: antagonists of human D1 dopamine receptor; hit rate 3.2% among 360,000; activity change, negative = inhibition, % at 10 µM; HEK293 TREx D1 cells, calcium flux, dopamine EC80; stronger effect = lower value; P21728; in the data active means activity change below about -30%; further: on the % scale 0 is the no-effect control and ±100 the full control effect
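Cells carrying a force-coupled, tetracycline-inducible human D1 receptor report calcium flux. Each well gets a 10 s baseline, compound with 180 s monitoring, then an EC80 dopamine stimulus with a second 180 s kinetic read.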
D1 agonist: agonists of human D1 dopamine receptor; P21728; HEK293 T-REx D1 cells, calcium flux, agonist mode; activation, % at 2 µM; hit rate 1% among 360,000; in the data active means activation above about 30%; further: 0% is about no effect
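Agonism was scored from calcium flux recorded over 180 s (1 read/s) after pintool compound addition, following a 10-cycle baseline. Cells were inducible force-coupled HEK293 TREx D1, plated overnight at 30 C and loaded with no-wash calcium dye.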
Starred values were filed as active, the others as inactive. Sampled rows, rich in hits. Any-hit rate of the full collection: about 6.1%.

Screening COC(=O)c1c(NC(=O)c2ccco2)sc2c1C(C(=O)OC)CC2 (stereo unspecified) returned DRD3 antagonist -50*, DRD3 agonist 4, D1 PAM 1, D1 antag -8 and D1 agonist 0.
COc1ccc2nc(SCC(O)c3cccc(Br)c3)[nH]c2c1 (stereo unspecified) was read as DRD3 agonist -4, D1 PAM -2, D1 antag -9 and D1 agonist -1.
`CCN(CC)CCNS(=O)(=O)c1ccc(C(=O)NN)cc1` gave DRD3 antagonist 23, DRD3 agonist 11, D1 PAM -6, D1 antag -35* and D1 agonist 3.
`N/C(=N\N=C\c1ccc(Cl)cc1)N/N=C/c1ccc(Cl)cc1` gave DRD3 agonist 5.
For Clc1ccc(Cl)c(OCCCCN2CCCCC2)c1 the results were DRD3 antagonist -106*, DRD3 agonist -18, D1 PAM -1, D1 antag -18 and D1 agonist -1.
`Cc1ccc([N+](=O)[O-])cc1N/C=C1\CCCCC1=O` gave DRD3 antagonist 4, DRD3 agonist 1, D1 PAM -4, D1 antag 13 and D1 agonist 37*.
Screening Fc1ccccc1COc1ccc(Br)cc1CNCc1ccncc1 returned DRD3 antagonist -68*, DRD3 agonist -12, D1 PAM -28, D1 antag -28 and D1 agonist 9.
`COc1cc(NC(=O)C/C(C)=N/NC(=O)c2ccccn2)c(OC)cc1Cl` gave DRD3 antagonist 0, DRD3 agonist -27, D1 PAM 20, D1 antag 3 and D1 agonist 1.
COc1ccc(CCNC(=O)c2c(O)c3ccccc3n(C)c2=O)cc1 was read as DRD3 antagonist 6, DRD3 agonist 37*, D1 PAM -3, D1 antag 0 and D1 agonist 6.
`Cn1c2c(c(=O)n(C)c1=O)C(C(F)(F)F)(C(F)(F)F)N=C(CCC1CCCCC1)N2` gave DRD3 antagonist 23, DRD3 agonist 15, D1 PAM -8, D1 antag -52* and D1 agonist 18.
COc1ccc(CCNC(=O)CCc2c(C)c3cc4c(C)coc4c(C)c3oc2=O)cc1OC was read as DRD3 agonist -3, D1 PAM 0, D1 antag -3 and D1 agonist 4.
For CCOc1cc2sc(N3CCC(C(=O)Nc4ccc(C)cc4C)CC3)nc2cc1Br the results were DRD3 agonist 7, D1 PAM 2, D1 antag 2 and D1 agonist 2.
Screening c1ccc(-c2nnc(CN3CCN(c4ccccc4)CC3)o2)cc1 returned DRD3 antagonist -17, DRD3 agonist 55*, D1 PAM -4, D1 antag -20 and D1 agonist 5.
CCOc1ccccc1NC(=O)COc1cccc(-n2cnnn2)c1 was read as DRD3 antagonist 27, DRD3 agonist -11, D1 PAM -3, D1 antag -12 and D1 agonist 1.
For COc1ccc(/C=C/CN2CCC(C(=O)NC(c3ccc(F)cc3)c3ccc4ccccc4n3)CC2)cc1 (stereo unspecified) the results were DRD3 antagonist -76* and DRD3 agonist -13.
Oc1ccc(C2C[C@H]3CC[C@@H]2C3)cc1O (stereo partly specified) was read as DRD3 antagonist 9, DRD3 agonist 6, D1 PAM 10, D1 antag 7 and D1 agonist 4.
CCOc1ccc(NC2=C(OC)C(=O)c3ccccc3C2=O)cc1 was read as DRD3 antagonist -23, DRD3 agonist 11, D1 PAM -2, D1 antag -33* and D1 agonist 0.
Screening O=C(c1c[nH]c2ccccc12)C(O)C(c1ccccc1)N1CCOCC1 (stereo unspecified) returned DRD3 antagonist -25, DRD3 agonist -7, D1 PAM -2, D1 antag -20 and D1 agonist 0.
`Fc1ccc(NC(=S)NCc2cccnc2)cc1` gave DRD3 antagonist -2, DRD3 agonist -7, D1 PAM 3, D1 antag -4 and D1 agonist 3.
CCCCC(CC)COC(=O)C(C#N)=C(c1ccccc1)c1ccccc1 (stereo unspecified) was read as DRD3 antagonist -74*, DRD3 agonist -93, D1 PAM 0 and D1 agonist 4.
O=C(CCCn1c(=O)c2sccc2n(Cc2ccc(F)cc2Cl)c1=O)NCc1ccc2c(c1)OCO2 was read as DRD3 agonist 5, D1 PAM 1, D1 antag -1 and D1 agonist 0.
COc1ccc(N2CCN(c3cc(C)c4cccc(C)c4n3)CC2)cc1 was read as DRD3 antagonist 4, DRD3 agonist 10, D1 PAM -9, D1 antag -13 and D1 agonist 1.
For Cc1cccc(NC(=O)CSc2ncc(-c3ccc(Br)cc3)[nH]2)c1 the results were DRD3 agonist -9, D1 PAM -4, D1 antag -14 and D1 agonist 4.
For COc1ccc(NC(=O)c2nc(S(=O)(=O)Cc3cccc(C)c3)ncc2Cl)c(OC)c1 the results were DRD3 antagonist -116*, DRD3 agonist -9, D1 PAM 4, D1 antag 2 and D1 agonist 2.
`COc1ccc(CCNC(=O)CCc2cn(Cc3ccc(C)cc3)c3ccccc23)c(OC)c1OC` gave DRD3 agonist -18, D1 PAM -7, D1 antag -9 and D1 agonist 7.
`O=C(/C=C/c1ccco1)Nc1cccc(C(=O)Nc2ccccc2C(=O)O)c1` gave DRD3 antagonist 63, DRD3 agonist 3, D1 PAM -1, D1 antag -3 and D1 agonist 1.
Screening O=C(O)Cc1cccc(-c2cc(CCCCCCc3ccc(O[C@H]4O[C@H](CO)[C@@H](O)[C@H](O)[C@@H]4O)c(-c4cccc(CC(=O)O)c4)c3)ccc2O[C@H]2O[C@H](CO)[C@@H](O)[C@H](O)[C@@H]2O)c1 returned DRD3 agonist -18.
Screening CC(=O)Nc1sc2c(c1-c1nc3ccccc3s1)CCN(C(C)C)C2 returned DRD3 antagonist -116*, DRD3 agonist -10, D1 PAM 9, D1 antag -13 and D1 agonist 74*.
Screening C/C(=N\NC(=O)c1ccco1)c1ccc(-c2ccccc2)cc1 returned DRD3 antagonist 4, DRD3 agonist -3, D1 PAM -4, D1 antag -1 and D1 agonist 2.
For CCCCCN1CC(=O)N2Cc3[nH]c4ccccc4c3C[C@H]2C1=O the results were DRD3 antagonist 49, DRD3 agonist 0, D1 PAM -2, D1 antag -5 and D1 agonist 5.
`CCc1ccc(NC(=O)C2CCN(c3nc(-c4ccc(OC)cc4)no3)CC2)cc1` gave DRD3 agonist 5, D1 PAM -1, D1 antag -2 and D1 agonist 0.
Cc1ccc2[nH]c(=O)c3cc(C(=O)NCc4cccc(Cl)c4)sc3c2c1 was read as DRD3 agonist 4, D1 PAM 0, D1 antag 10 and D1 agonist -1.
